In the supplement of paper PMC10849652:
About 8,800 targets were measured; listed, in parts, are those with a hit and a random draw of the rest. About 0.5% of all pairs of compound and target were hits.

Tests used:
Experiment in all cases: log2 fold change, soluble protein after heating vs DMSO (PISA); higher = thermal stabilisation; K562 lysate, 10 uM; active = over 0.2 and 3.5 SD of the protein, either way, in both replicates (recomputed)
alvocidib = compound: CN1CC[C@H](c2c(O)cc(O)c3c(=O)cc(-c4ccccc4Cl)oc23)[C@H](O)C1 [alvocidib]
Method in brief: (§1)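 Quantification was by TMTpro 16plex LC-MS/MS with equalised channel sums, applied to the supernatant after 21,000xg for 90 min. Samples were crude K562 extract at 1 mg/mL protein in PBS pH 7.4 with 1 mM MgCl2, treated with 10 μM compound for 30 min, heated for 3 min across 48°C-58°C, pooled and brought to 0.5% NP-40 at 4°C. Values are log-two fold changes in thermal stability relative to solvent controls, from duplicates.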

Tubastatin A = compound: CN1CCc2c(c3ccccc3n2Cc2ccc(C(=O)NO)cc2)C1 [Tubastatin A]
Method in brief: as §1

[1] = compound: CNC(=O)C1=CC=CC=C1NC2=NC(=NC=C2Cl)NC3=C(C=C(C=C3)N4CCOCC4)OC
Method in brief: as §1

defactinib = compound: CNC(=O)c1ccc(Nc2ncc(C(F)(F)F)c(NCc3nccnc3N(C)S(C)(=O)=O)n2)cc1 [defactinib]
Method in brief: as §1

[2] = compound: CNc1nc(-c2ccc3c(N)n[nH]c3c2)cc(N2C[C@@H](C(=O)NC3CCCCC3)CC[C@H]2C)n1
Method in brief: as §1

encorafenib = compound: COC(=O)N[C@@H](C)CNc1nccc(-c2cn(C(C)C)nc2-c2cc(Cl)cc(NS(C)(=O)=O)c2F)n1 [encorafenib]
Method in brief: as §1

[3] = compound: COC(=O)[C@H](CCSC)NC(=O)C1=C(C=C(C=C1)NC[C@H](CS)N)C2=CC=CC=C2
Method in brief: as §1

alisertib = compound: COc1cc(Nc2ncc3c(n2)-c2ccc(Cl)cc2C(c2c(F)cccc2OC)=NC3)ccc1C(=O)O [alisertib]
Method in brief: as §1

[4] = compound: COc1cc2nc(-c3cc(F)ccc3O)nc(N[C@@H]3CNC[C@H]3C(C)(C)O)c2cc1OC
Method in brief: as §1

gefitinib = compound: COc1cc2ncnc(Nc3ccc(F)c(Cl)c3)c2cc1OCCCN1CCOCC1 [gefitinib]
Method in brief: as §1

lapatinib = compound: CS(=O)(=O)CCNCc1ccc(-c2ccc3ncnc(Nc4ccc(OCc5cccc(F)c5)c(Cl)c4)c3c2)o1 [lapatinib]
Method in brief: as §1

pictilisib = compound: CS(=O)(=O)N1CCN(Cc2cc3nc(-c4cccc5[nH]ncc45)nc(N4CCOCC4)c3s2)CC1 [pictilisib]
Method in brief: as §1

crizotinib = compound: C[C@@H](Oc1cc(-c2cnn(C3CCNCC3)c2)cnc1N)c1c(Cl)ccc(F)c1Cl [crizotinib]
Method in brief: as §1

[5] = compound: C[C@H](C1=CC=C(C=C1)C(=O)NC2=C3C=CNC3=NC=C2)N
Method in brief: as §1

duvelisib = compound: C[C@H](Nc1ncnc2nc[nH]c12)c1cc2cccc(Cl)c2c(=O)n1-c1ccccc1 [duvelisib]
Method in brief: as §1

gandotinib = compound: Cc1cc(Nc2cc(CN3CCOCC3)c3nc(C)c(Cc4ccc(Cl)cc4F)n3n2)n[nH]1 [gandotinib]
Method in brief: as §1

tozasertib = compound: Cc1cc(Nc2cc(N3CCN(C)CC3)nc(Sc3ccc(NC(=O)C4CC4)cc3)n2)n[nH]1 [tozasertib]
Method in brief: as §1

doramapimod = compound: Cc1ccc(-n2nc(C(C)(C)C)cc2NC(=O)Nc2ccc(OCCN3CCOCC3)c3ccccc23)cc1 [doramapimod]
Method in brief: as §1

bafetinib = compound: Cc1ccc(NC(=O)c2ccc(CN3CC[C@H](N(C)C)C3)c(C(F)(F)F)c2)cc1Nc1nccc(-c2cncnc2)n1 [bafetinib]
Method in brief: as §1

[6] = compound: Cc1cccc(CC(=O)N2CCc3c2ccc(-c2cn(C)c4ncnc(N)c24)c3F)n1
Method in brief: as §1

Measured: log2 fold change

EPRS (UniProt P07814)
inactive: alvocidib 0.012 | Tubastatin A -0.11 | [1] 0.002 | defactinib 0.003 | [2] -0.015 | encorafenib -0.004 | [3] 0.107 | alisertib 0.015 | [4] -0.01 | gefitinib -0.032 | lapatinib -0.005 | pictilisib 0.006 | crizotinib -0.042 | [5] 0.015 | duvelisib 0.031 | gandotinib -0.069 | tozasertib 0.012 | doramapimod 0.02 | bafetinib 0.003 | [6] 0.019

FPGT (UniProt O14772)
Sequence of UniProt O14772 (O14772 whole entry, looked up): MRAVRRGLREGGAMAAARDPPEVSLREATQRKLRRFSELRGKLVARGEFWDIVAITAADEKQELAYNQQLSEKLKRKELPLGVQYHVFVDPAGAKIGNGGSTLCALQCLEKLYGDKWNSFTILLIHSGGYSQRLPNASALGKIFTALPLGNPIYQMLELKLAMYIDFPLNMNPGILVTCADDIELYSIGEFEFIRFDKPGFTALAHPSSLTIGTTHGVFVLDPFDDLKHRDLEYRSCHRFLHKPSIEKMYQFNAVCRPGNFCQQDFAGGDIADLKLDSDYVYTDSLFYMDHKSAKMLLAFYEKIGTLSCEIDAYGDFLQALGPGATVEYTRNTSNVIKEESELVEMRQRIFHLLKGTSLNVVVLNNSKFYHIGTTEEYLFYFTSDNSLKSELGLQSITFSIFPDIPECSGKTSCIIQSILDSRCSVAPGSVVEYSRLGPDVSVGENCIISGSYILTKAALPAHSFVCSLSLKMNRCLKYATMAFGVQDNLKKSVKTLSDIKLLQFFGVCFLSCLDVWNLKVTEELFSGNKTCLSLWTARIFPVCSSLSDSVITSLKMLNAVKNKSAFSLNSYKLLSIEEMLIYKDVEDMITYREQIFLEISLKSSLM
inactive: alvocidib 0.031 | Tubastatin A -0.111 | [1] -0.011 | defactinib 0.008 | [2] -0.02 | encorafenib 0.011 | [3] 0.058 | alisertib 0.002 | [4] 0.002 | gefitinib 0.013 | lapatinib 0.005 | pictilisib 0.019 | crizotinib -0.077 | duvelisib 0.006 | gandotinib -0.085 | tozasertib 0.012 | doramapimod 0.054 | bafetinib -0.043 | [6] -0.012
active: [5] 0.319

ECI2 (UniProt O75521)
Sequence of UniProt O75521 (O75521 whole entry, looked up): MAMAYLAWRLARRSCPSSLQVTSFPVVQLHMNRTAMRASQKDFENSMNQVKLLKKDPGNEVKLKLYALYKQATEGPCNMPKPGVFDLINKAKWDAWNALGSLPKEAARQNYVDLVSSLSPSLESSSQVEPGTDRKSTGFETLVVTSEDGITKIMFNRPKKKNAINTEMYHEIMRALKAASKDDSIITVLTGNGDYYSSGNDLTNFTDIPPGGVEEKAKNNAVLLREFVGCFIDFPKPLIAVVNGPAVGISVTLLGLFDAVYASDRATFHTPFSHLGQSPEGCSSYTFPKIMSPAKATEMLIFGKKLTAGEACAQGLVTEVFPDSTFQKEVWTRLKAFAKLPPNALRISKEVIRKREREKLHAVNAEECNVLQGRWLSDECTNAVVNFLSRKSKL
inactive: alvocidib -0.033 | Tubastatin A 0.054 | [1] -0.054 | defactinib -0.038 | [2] 0.03 | encorafenib -0.006 | [3] -0.067 | alisertib 0.004 | [4] -0.008 | gefitinib 0.011 | lapatinib -0.022 | pictilisib -0.017 | crizotinib 0.032 | [5] -0.002 | duvelisib 0.004 | gandotinib -0.009 | tozasertib 0.03 | doramapimod 0.007 | bafetinib -0.002 | [6] 0.042

FCHO1 (UniProt O14526)
Sequence of UniProt O14526 (O14526 whole entry, looked up): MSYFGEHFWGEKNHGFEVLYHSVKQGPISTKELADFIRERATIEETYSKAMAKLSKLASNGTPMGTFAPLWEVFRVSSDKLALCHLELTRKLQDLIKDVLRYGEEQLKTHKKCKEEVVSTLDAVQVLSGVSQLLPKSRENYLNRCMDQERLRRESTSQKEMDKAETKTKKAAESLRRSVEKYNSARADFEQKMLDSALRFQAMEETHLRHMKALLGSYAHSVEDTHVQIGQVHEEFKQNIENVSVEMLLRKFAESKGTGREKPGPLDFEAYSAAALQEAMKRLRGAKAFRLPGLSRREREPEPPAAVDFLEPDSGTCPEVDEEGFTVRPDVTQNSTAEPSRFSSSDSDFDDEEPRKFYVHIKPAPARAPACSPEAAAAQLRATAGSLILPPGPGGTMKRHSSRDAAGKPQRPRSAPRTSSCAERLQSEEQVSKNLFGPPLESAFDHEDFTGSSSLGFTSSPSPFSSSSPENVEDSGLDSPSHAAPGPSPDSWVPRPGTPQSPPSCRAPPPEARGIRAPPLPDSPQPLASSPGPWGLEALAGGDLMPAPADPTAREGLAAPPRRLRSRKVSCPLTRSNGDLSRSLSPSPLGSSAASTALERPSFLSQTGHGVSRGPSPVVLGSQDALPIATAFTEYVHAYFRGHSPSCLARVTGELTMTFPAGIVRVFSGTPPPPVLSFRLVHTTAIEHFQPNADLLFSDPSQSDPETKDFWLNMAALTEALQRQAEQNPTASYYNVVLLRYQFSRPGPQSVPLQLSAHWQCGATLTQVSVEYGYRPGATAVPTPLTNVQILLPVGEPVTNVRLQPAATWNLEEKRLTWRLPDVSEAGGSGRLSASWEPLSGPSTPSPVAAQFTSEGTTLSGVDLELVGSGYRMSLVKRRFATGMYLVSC
inactive: alvocidib 0.027 | Tubastatin A -0.188 | [1] 0.038 | defactinib 0.039 | [2] 0.038 | encorafenib 0.009 | [3] 0.076 | alisertib 0.009 | [4] -0.021 | gefitinib 0.003 | lapatinib -0.034 | pictilisib 0.027 | crizotinib -0.072 | [5] -0.061 | duvelisib -0.025 | gandotinib -0.027 | tozasertib 0.027 | doramapimod -0.039 | bafetinib -0.141 | [6] 0.058

GAPDH (UniProt P04406)
Sequence of UniProt P04406 (P04406 whole entry, looked up): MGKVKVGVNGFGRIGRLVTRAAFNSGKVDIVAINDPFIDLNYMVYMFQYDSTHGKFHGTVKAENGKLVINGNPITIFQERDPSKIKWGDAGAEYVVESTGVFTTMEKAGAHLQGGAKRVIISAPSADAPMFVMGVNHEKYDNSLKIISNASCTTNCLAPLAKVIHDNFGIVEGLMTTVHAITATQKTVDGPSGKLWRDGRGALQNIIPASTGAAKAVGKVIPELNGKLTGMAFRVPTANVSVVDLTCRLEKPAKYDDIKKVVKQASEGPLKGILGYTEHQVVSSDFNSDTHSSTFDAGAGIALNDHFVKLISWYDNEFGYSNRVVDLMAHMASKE
inactive: alvocidib 0.01 | Tubastatin A 0.046 | [1] 0 | defactinib 0.012 | [2] 0.018 | encorafenib -0.045 | [3] -0.006 | alisertib -0.039 | [4] -0.001 | gefitinib -0.026 | lapatinib 0.005 | pictilisib -0.024 | crizotinib 0.066 | [5] 0.043 | duvelisib 0.003 | gandotinib -0.002 | tozasertib -0.005 | doramapimod -0.031 | bafetinib 0.055 | [6] -0.082

DSN1 (UniProt Q9H410)
Sequence of UniProt Q9H410 (Q9H410 whole entry, looked up): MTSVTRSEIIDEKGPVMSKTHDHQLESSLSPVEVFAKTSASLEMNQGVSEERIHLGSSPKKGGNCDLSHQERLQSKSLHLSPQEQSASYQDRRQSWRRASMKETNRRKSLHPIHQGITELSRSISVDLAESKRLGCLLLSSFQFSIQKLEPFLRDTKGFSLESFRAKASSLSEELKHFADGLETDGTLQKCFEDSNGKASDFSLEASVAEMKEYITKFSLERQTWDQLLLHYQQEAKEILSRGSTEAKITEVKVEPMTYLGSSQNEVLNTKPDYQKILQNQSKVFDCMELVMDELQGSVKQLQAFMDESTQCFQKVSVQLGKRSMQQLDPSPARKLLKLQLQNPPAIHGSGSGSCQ
inactive: alvocidib -0.046 | Tubastatin A -0.087 | [1] 0.076 | defactinib 0.059 | [2] 0.04 | encorafenib 0.006 | [3] 0.107 | alisertib -0.005 | [4] 0.004 | gefitinib 0 | lapatinib 0.009 | pictilisib -0.027 | crizotinib -0.016 | [5] -0.051 | duvelisib 0.004 | gandotinib 0.008 | tozasertib 0.015 | doramapimod -0.037 | bafetinib -0.026 | [6] 0.021

EFCAB14 (UniProt O75071)
Sequence of UniProt O75071 (O75071 whole entry, looked up): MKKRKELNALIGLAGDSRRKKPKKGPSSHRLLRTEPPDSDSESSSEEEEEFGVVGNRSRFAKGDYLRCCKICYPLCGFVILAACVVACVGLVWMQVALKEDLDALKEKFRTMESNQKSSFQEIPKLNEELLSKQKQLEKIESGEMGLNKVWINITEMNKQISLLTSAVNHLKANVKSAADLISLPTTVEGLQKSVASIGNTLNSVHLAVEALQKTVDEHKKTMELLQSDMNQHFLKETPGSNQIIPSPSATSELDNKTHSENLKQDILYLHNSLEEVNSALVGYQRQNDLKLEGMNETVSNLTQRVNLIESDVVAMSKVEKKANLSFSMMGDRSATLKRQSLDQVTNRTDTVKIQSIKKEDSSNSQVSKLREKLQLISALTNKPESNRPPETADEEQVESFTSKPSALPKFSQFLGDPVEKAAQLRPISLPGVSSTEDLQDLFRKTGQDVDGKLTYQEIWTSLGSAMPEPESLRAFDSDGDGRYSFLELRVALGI
inactive: alvocidib -0.056 | Tubastatin A 0.077 | [1] 0.01 | defactinib -0.007 | [2] -0.058 | encorafenib 0.038 | [3] -0.086 | alisertib 0.063 | [4] 0.012 | gefitinib -0.131 | lapatinib -0.051 | pictilisib -0.058 | crizotinib 0.006 | [5] 0.037 | duvelisib 0.022 | gandotinib 0.064 | tozasertib 0.086 | doramapimod 0.011 | bafetinib -0.002 | [6] -0.084

EIF2B4 isoform 2 (UniProt Q9UI10)
Sequence of UniProt Q9UI10 (Q9UI10 whole entry, looked up): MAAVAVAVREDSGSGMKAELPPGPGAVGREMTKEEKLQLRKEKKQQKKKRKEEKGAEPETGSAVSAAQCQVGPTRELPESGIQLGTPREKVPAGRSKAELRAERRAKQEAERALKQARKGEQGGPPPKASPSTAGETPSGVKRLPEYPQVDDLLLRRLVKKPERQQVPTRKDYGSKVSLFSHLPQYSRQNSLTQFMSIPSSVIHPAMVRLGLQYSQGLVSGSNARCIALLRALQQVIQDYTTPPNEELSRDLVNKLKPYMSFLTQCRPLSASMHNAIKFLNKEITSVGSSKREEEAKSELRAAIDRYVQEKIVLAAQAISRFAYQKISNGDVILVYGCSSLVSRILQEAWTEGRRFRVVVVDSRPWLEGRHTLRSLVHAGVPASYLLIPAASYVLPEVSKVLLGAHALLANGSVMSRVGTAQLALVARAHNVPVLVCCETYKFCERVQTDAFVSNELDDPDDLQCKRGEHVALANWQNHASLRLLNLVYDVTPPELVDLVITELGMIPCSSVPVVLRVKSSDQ
inactive: alvocidib -0.015 | Tubastatin A -0.025 | [1] 0.013 | defactinib 0.035 | [2] 0.02 | encorafenib 0.018 | [3] 0.162 | alisertib -0.014 | [4] 0.016 | gefitinib 0 | lapatinib -0.041 | pictilisib 0.007 | crizotinib -0.037 | [5] -0.021 | duvelisib -0.013 | gandotinib -0.048 | tozasertib -0.01 | doramapimod -0.012 | bafetinib -0.058 | [6] 0.044
